# Bioassay records: PubChem, several laboratories
# Beta apoptosis – inhibitors of cytokine-induced beta cell apoptosis, primary screen, luminescence; AID 435005, 2010; INS-1E cytokine-induced death, ATP luminescence, 48 h; percent of positive-control rescue, neutral wells zero; 300,000 tested, 0.8% active; protection from apoptosis, % (concentration not given with the values);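 active = Every replicate reaches about 75%, or at least half do and their mean reaches it too, limit read from the data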;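 note: higher means more ATP so stronger rescue from cytokine killing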
# 697 NFkB inh – inhibitors of PMA/ionomycin-induced NF-kB reporter, 697 cells, primary screen, B-cell NF-kB inhibitor project, cell-based, luminescence, uHTS; inhibition, % at 4 µM; 697 B-cell NF-kB luciferase reporter, 16 h; 330,000 tested, 0.33% active; in the data active = inhibition above about 35%
# Jurkat NFkB inh – inhibitors of induced NF-kB luciferase reporter, primary screen, TCR NF-kB activation inhibitor project, cell-based, luminescence, uHTS. Jurkat, PMA/ionomycin-induced NF-kB luciferase reporter. inhibition, % at 4 µM. 330,000 tested, 0.53% active; in the data active = inhibition above about 50%
# Gli-Sufu antag – Gli-Sufu pathway antagonists, primary screen, luciferase luminescence, Sufu-KO-LIGHT cells, uHTS; inhibition, % at 5 µM; 340,000 tested, 0.74% active; Sufu-KO-LIGHT fibroblasts, Gli luciferase reporter luminescence;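 active = inhibition above about 55%, limit read from the data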
# Gli antag conf – Gli-SUFU pathway antagonists, confirmation, single concentration, luciferase luminescence, Sufu-KO-LIGHT cells | shares compounds with Gli-Sufu antag | Gli luciferase reporter | inhibition, % at 5 µM | 2,500 tested, 40% active;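 active = mean inhibition at 5 µM reaching about 45%, limit read from the data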
# SufuKO cytotox – cytotoxicity in Sufu-KO-LIGHT cells, confirmation, cytotoxicity control for Gli-SUFU antagonist project, cell-based, ATP luminescence, single concentration. cytotoxicity, % at 5 µM. AID 651994, 2013. shares compounds with Gli-Sufu antag. 2,500 tested, 32% active;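 active = mean cytotoxicity at 5 µM above about 25%, limit read from the data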;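 note: cells exposed to compound overnight for roughly 16 to 18 hours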
# Wnt3a counter – Wnt3a reporter signal inhibition, confirmation, counter-screen for Gli-SUFU antagonist project, Wnt-LIGHT cells, luminescence, single concentration | Wnt3a-driven luciferase reporter | shares compounds with Gli-Sufu antag | 2,500 tested, 20% active | inhibition, % at 6.25 µM;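 active = mean inhibition above about 25%, limit read from the data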
# Hits are given with their value; 0 = inactive; - = not tested or not shown. Most compounds without a hit are left out; they make up all but 1.8% or so of the library.
SMILES,Beta apoptosis,697 NFkB inh,Jurkat NFkB inh,Gli-Sufu antag,Gli antag conf,SufuKO cytotox,Wnt3a counter
Cc1cc(C)cc(NC(=S)N(CCN(C)C)C(C)c2cccnc2)c1 (stereo not drawn),0,0,0,0,0,0,0
O=C(CSCSCC(=O)NCC1CCCO1)NCC1CCCO1 (stereo not drawn),0,0,0,96,0,0,0
CC(=O)c1cccc(NC(=S)NC(=O)c2ccc(C)cc2)c1,0,0,0,0,-,-,-
c1cncc(C(c2nnnn2C2CCCCC2)N2CCN3CCCC3C2)c1 (stereo not drawn),0,0,0,0,0,0,0
O=C(/C=C/NNC(=O)c1ccccc1)c1ccc([N+](=O)[O-])cc1,94.9,0,0,73.3,0,27.7,0
CCOC(=O)c1cnc(-n2nc(C)cc2C)nc1NCCO,0,0,0,0,-,-,-
O=C([O-])c1cc(-c2ccccc2)cc(-c2ccccc2)[n+]1CCc1ccc(Cl)cc1,-,-,-,77.5,67.3,35.8,0
O=C(O)c1cc2nc(C3CC3)cc(C(F)(F)F)n2n1,0,0,0,56.1,0,0,0
N#Cc1ccc(NC(=O)c2cccs2)nc1,0,0,0,0,-,-,-
COc1ccccc1NC(=O)N1CCCC1C(=O)NCC1CCCO1 (stereo not drawn),0,0,0,0,0,0,0
O=C(c1cccc(S(=O)(=O)N2CCN(c3ccc(F)cc3)CC2)c1)N1CCCC(C(F)(F)F)C1 (stereo not drawn),-,0,0,57,62,34,0
CCN1CCN(/C=N/c2nc3c(s2)CCCC3)CC1,-,0,0,0,69.7,0,80.3
Cc1cc(NC(=O)CSc2nc(-c3ccco3)cc(C(F)(F)F)n2)n(-c2ccccc2)n1,0,0,0,0,-,-,-
Cc1cc(-n2c(SCC(=O)Nc3ccc(Br)cc3)nc3n[nH]c(C)c3c2=N)ccc1Cl,0,0,0,0,-,-,-
Oc1ccc(/C=N/NC(=S)Nc2cccnc2)c(O)c1O,-,-,-,0,-,-,-
CCn1cc(C(=O)NCCN(C)CCc2ccccc2)c(=O)c2cc(S(=O)(=O)N(C)C)ccc21,0,0,0,68.7,0,0,0
Cc1ccc(NCC(=O)Nc2cccc(S(=O)(=O)N(C)C)c2)cc1S(=O)(=O)N1CCCCCC1,0,0,0,0,0,0,0
Cc1ccc2c(c1)-n1c(nc3ccc(C)cc3c1=O)C(Cc1ccccc1)NC2=O (stereo not drawn),0,0,0,-,-,-,-
CCc1noc(C)c1C(=O)N1CCN(S(=O)(=O)c2c(C)cc(C)cc2C)CC1,0,0,0,0,-,-,-
CCOc1ccc(NC(=O)CN(C)C(=O)c2ccc(N3CCOCC3)c([N+](=O)[O-])c2)cc1OCC,0,0,0,0,-,-,-
N#C/C(=C/c1ccc(-c2ccc([N+](=O)[O-])cc2)o1)C(=O)Nc1nc(-c2cccs2)cs1,-,-,-,72.3,83.8,0,32.8
Cc1nn(-c2ccccc2)c(C)c1/C=N/NC(=O)c1cc(C2CC2)[nH]n1,0,0,0,0,-,-,-
CNC(=O)CSc1nc(SC)ns1,0,0,0,0,-,-,-
O=C(N[C@H]1C/C=C\C[C@H](CC(=O)N(CCO)Cc2ccccc2)C(=O)NC[C@H](c2ccccc2)OC1=O)OCC1c2ccccc2-c2ccccc21,0,0,0,0,-,-,-
Cc1ccc(-c2csc(NCCc3nc4cc(Cl)c(Cl)cc4n3CCCO)n2)cc1,0,0,0,57.3,0,34.6,0
SMILES,Beta apoptosis,697 NFkB inh,Jurkat NFkB inh,Gli-Sufu antag,Gli antag conf,SufuKO cytotox,Wnt3a counter
CSC1=C(C#N)C(c2ccc3c(c2)OCO3)C2=C(CCCC2=O)N1 (stereo not drawn),0,0,0,0,-,-,-
COc1ccc(N2C(=O)CN=C2Nc2nc(C)cc(C)n2)cc1OC,0,0,0,0,-,-,-
Cc1nc(C)c(C(=O)OCC(=O)N2CCN(c3ccccc3)CC2)s1,0,0,0,0,-,-,-
O=C(Nc1ccc2c(c1)OCCO2)C1CCN(S(=O)(=O)c2cccs2)CC1,0,0,0,0,-,-,-
N#C/C(=C(/O)c1ccc([N+](=O)[O-])s1)c1nc2ccccc2[nH]1,0,0,0,0,59,0,33
CC(=O)Nc1ccc(NC(=O)c2cc(C)nn2-c2ccccc2)cc1,0,0,0,0,-,-,-
COc1ccccc1-c1c(-c2ccc(O)cc2O)n[nH]c1C(F)(F)F,0,0,0,0,62.9,0,31.1
COc1ccc(N2CCN(c3ncnc4c3[nH]c3ccccc34)CC2)cc1,102,0,0,71,80,0,0
Cc1noc(NS(=O)(=O)c2ccc(NC(=O)c3cnc4n(c3=O)CCS4)cc2)c1C,0,0,0,95.4,0,0,0
Cc1ccc(C2C(C#N)=C(N)N(c3cccnc3)C3=C2C(=O)CCC3)s1 (stereo not drawn),0,0,0,60,0,0,0
COc1ccccc1C(=O)N/C(=C\c1ccc(Br)cc1)C(=O)NCC(=O)O,0,0,0,97,0,0,0
COc1ccc(OC)c(/C=C2\SC(N3CCCC(C)C3)=NC2=O)c1 (stereo not drawn),0,0,0,64,0,0,0
O=C(CCc1nc2ccccc2[nH]c1=O)OCC(=O)c1ccc(Cl)cc1,0,0,0,0,-,-,-
C#CCOCCOCCOCCNc1nc(N2CCN(C(=O)[C@H]([C@@H](C)CC)n3cc(CCCN=C(N)N)nn3)CC2)nc(N2CCN(C(=O)[C@H](CCCCN)n3cc(CCCC)nn3)CC2)n1,0,0,0,0,-,-,-
COC1C(CO)OC(n2c3c(Cl)cccc3c3c4c(c5c6cccc(Cl)c6[nH]c5c32)C(=O)NC4=O)C(O)C1O (stereo not drawn),-,-,-,61.7,0,25.7,29.7
CCCSc1nnc(NC(=O)c2nc(SC)ncc2Cl)s1,0,0,0,56.3,0,0,0
CC(C)Oc1ccc(OCCCN2CCCCCC2)cc1,0,0,0,0,-,-,-
COc1ccc(C(=O)NCC(=O)N/N=C/c2cn[nH]c2-c2ccccc2)cc1,0,0,0,0,-,-,-
O=C(c1ccc(Cl)c(S(=O)(=O)N2CCc3ccccc32)c1)N1CCN(c2ccccc2O)CC1,0,0,0,0,-,-,-
CCN(N=O)c1ccc(C=C2C=Cc3ccccc32)cc1,-,-,-,0,-,-,-
CCC(=O)N1CCc2cc(S(=O)(=O)CCC(=O)Nc3ccc(C(C)=O)cc3)ccc21,0,0,0,59,0,0,0
Cc1cc(C(=O)NCc2ccccc2)no1,0,0,0,88.9,0,0,0
CCNc1nc2c(c(=O)n(C)c(=O)n2C)n1Cc1ccc(Cl)cc1,0,0,0,71,61,31,40
CCCCc1ccc(S(=O)(=O)NCCc2ccncc2)cc1,0,0,0,0,-,-,-
O=C(C1CCCCC1)N1CCN(c2ccnc3cc(Cl)ccc23)CC1,0,0,0,0,56.9,0,0
C/C=C(/C)C(=O)OC1CC(C)(C)C[C@H]2C3=CC[C@@H]4[C@@]5(C)CCC(O[C@@H]6O[C@@H](C(=O)O)[C@@H](O)C(O[C@@H]7OC[C@H](O)[C@@H](O)[C@@H]7O[C@@H]7OC(CO)C(O)[C@@H](O)[C@@H]7O)C6O[C@@H]6OC(CO)C(O)C(O)C6O)[C@@](C)(CO)[C@@H]5CC[C@]4(C)[C@]3(C)CC(O)[C@@]12CO (stereo partly drawn),0,0,0,0,-,-,-
CNS(=O)(=O)c1cc(-c2nnc(Nc3ccc(CC(N)=O)cc3)c3ccccc23)ccc1C,-,0,0,0,-,-,-
Oc1c(Cl)cc(CN2CCOCC2)c2cccnc12,0,0,0,0,-,-,-
CN(C)c1ccccc1C(=O)c1ccccc1N(C)C,0,0,0,0,-,-,-
